# Measurements from paper PMC11006913.
# Substitutions are numbered along the chain they refer to.
# Legend:
# Test in all cases: PBM; 200 nM protein, PBS
# Conditions in all cases: dsDNA, one strand shown
# [1] = target: NKX2-5 (Homo sapiens, UniProt P52952 125-210, R139K)
# [2] = target: T1, PAX4 (Homo sapiens, UniProt O43316 9-242, R200K)
# T1 sequence: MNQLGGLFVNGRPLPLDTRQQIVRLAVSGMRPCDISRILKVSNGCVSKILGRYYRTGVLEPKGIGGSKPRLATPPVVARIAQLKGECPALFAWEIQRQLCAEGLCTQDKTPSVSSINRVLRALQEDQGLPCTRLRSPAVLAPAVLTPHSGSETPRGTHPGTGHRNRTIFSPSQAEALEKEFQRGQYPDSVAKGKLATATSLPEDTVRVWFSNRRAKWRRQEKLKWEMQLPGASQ
# [3] = target: T2, PAX4 (Homo sapiens, UniProt O43316 9-242)
# T2 sequence: T1 sequence with K192R
# [4] = target: T3, PAX4 (Homo sapiens, UniProt O43316 9-242, R200Q)
# T3 sequence: T1 sequence with K192Q
# [5] = target: T4, PAX4 (Homo sapiens, UniProt O43316 9-242, F177V)
# T4 sequence: T1 sequence with F169V, K192R
# [6] = target: T5, PAX4 (Homo sapiens, UniProt O43316 9-242, F177Y)
# T5 sequence: T1 sequence with F169Y, K192R
# [7] = target: T6, PAX4 (Homo sapiens, UniProt O43316 9-242, R227W)
# T6 sequence: T1 sequence with K192R, R219W
# [8] = target: NKX2-5 (Homo sapiens, UniProt P52952 125-210)
# NKX2-5 (Homo sapiens, UniProt P52952 125-210), sequence (P52952 125-210): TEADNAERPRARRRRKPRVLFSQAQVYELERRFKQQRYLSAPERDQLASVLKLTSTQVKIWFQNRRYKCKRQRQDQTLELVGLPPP
# [9] = target: T7, NKX2-6 (Homo sapiens, UniProt A6NCS4 118-204, R150C)
# T7 sequence: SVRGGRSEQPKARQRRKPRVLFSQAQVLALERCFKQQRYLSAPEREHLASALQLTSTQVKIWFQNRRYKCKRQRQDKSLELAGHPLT
# [10] = target: ALX1 (Homo sapiens, UniProt Q15699 118-204, L144V)
# ALX1 (Homo sapiens, UniProt Q15699 118-204, L144V), sequence (Q15699 118-204 L144V): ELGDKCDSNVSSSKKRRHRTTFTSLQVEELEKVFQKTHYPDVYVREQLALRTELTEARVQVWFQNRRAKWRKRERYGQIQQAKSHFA
# [11] = target: T8, NKX2-6 (Homo sapiens, UniProt A6NCS4 118-204)
# T8 sequence: T7 sequence with C33R
# [12] = target: T9, NKX2-4 (Homo sapiens, UniProt Q9H2Z4 175-261, R246Q)
# T9 sequence: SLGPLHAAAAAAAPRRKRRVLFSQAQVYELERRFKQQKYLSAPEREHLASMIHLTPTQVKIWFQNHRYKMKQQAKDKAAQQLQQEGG
# [13] = target: T10, NKX2-6 (Homo sapiens, UniProt A6NCS4 118-204, F151L)
# T10 sequence: T7 sequence with C33R, F34L
# [14] = target: NKX3-2 (Homo sapiens, UniProt P78367 192-278, P234S)
# NKX3-2 (Homo sapiens, UniProt P78367 192-278, P234S), sequence (P78367 192-278 P234S): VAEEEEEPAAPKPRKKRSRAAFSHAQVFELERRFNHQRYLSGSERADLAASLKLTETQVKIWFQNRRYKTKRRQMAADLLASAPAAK
# [15] = target: ALX1 (Homo sapiens, UniProt Q15699 118-204)
# ALX1 (Homo sapiens, UniProt Q15699 118-204), sequence (Q15699 118-204): as the sequence (Q15699 118-204 L144V) above, with V27L counted along it
# [16] = target: NKX3-2 (Homo sapiens, UniProt P78367 192-278)
# NKX3-2 (Homo sapiens, UniProt P78367 192-278), sequence (P78367 192-278): as the sequence (P78367 192-278 P234S) above, with S43P counted along it
# [17] = target: HOXA2 (Homo sapiens, UniProt O43364 129-215, R185T)
# HOXA2 (Homo sapiens, UniProt O43364 129-215, R185T), sequence (O43364 129-215 R185T): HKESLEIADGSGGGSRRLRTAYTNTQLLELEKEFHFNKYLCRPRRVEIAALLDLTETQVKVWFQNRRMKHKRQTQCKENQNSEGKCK
# [18] = target: MSX2 (Homo sapiens, UniProt P35548 130-214, R199I)
# MSX2 (Homo sapiens, UniProt P35548 130-214, R199I), sequence (P35548 130-214 R199I): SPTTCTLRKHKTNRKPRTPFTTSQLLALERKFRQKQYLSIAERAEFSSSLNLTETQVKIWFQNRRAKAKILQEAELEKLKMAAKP
# [19] = target: HOXD13 (Homo sapiens, UniProt P35453 263-343, T313R)
# HOXD13 (Homo sapiens, UniProt P35453 263-343, T313R), sequence (P35453 263-343 T313R): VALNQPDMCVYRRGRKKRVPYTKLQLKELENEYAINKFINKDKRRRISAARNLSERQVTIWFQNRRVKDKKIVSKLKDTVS
# [20] = target: HOXA2 (Homo sapiens, UniProt O43364 129-215, R185K)
# HOXA2 (Homo sapiens, UniProt O43364 129-215, R185K), sequence (O43364 129-215 R185K): as the sequence (O43364 129-215 R185T) above, with T57K counted along it
# [21] = target: HOXD13 (Homo sapiens, UniProt P35453 263-343)
# HOXD13 (Homo sapiens, UniProt P35453 263-343), sequence (P35453 263-343): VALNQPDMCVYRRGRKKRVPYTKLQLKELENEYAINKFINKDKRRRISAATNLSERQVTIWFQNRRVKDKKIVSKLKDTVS
# [22] = target: MSX2 (Homo sapiens, UniProt P35548 130-214)
# MSX2 (Homo sapiens, UniProt P35548 130-214), sequence (P35548 130-214): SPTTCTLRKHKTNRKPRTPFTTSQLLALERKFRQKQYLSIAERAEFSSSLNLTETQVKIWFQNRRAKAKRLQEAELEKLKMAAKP
# [23] = target: VAX1 (Homo sapiens, UniProt Q5SQQ9 86-172)
# VAX1 (Homo sapiens, UniProt Q5SQQ9 86-172), sequence (Q5SQQ9 86-172): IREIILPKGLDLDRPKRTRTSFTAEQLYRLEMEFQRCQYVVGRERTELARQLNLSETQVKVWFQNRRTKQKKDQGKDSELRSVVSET
# [24] = target: HOXD13 (Homo sapiens, UniProt P35453 263-343, T313A)
# HOXD13 (Homo sapiens, UniProt P35453 263-343, T313A), sequence (P35453 263-343 T313A): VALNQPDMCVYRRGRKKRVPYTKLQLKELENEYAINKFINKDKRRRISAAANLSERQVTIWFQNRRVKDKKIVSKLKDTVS
# [25] = target: MSX2 (Homo sapiens, UniProt P35548 130-214, F161Y)
# MSX2 (Homo sapiens, UniProt P35548 130-214, F161Y), sequence (P35548 130-214 F161Y): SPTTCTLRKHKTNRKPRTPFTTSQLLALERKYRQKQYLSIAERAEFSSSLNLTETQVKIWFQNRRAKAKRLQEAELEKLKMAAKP
# [26] = target: VAX1 (Homo sapiens, UniProt Q5SQQ9 86-172, T142I)
# VAX1 (Homo sapiens, UniProt Q5SQQ9 86-172, T142I), sequence (Q5SQQ9 86-172 T142I): as the sequence (Q5SQQ9 86-172) above, with T57I counted along it
# [27] = target: HOXA2 (Homo sapiens, UniProt O43364 129-215, Y150S)
# HOXA2 (Homo sapiens, UniProt O43364 129-215, Y150S), sequence (O43364 129-215 Y150S): as the sequence (O43364 129-215 R185T) above, with Y22S, T57R counted along it
# [28] = target: HOXA2 (Homo sapiens, UniProt O43364 129-215)
# HOXA2 (Homo sapiens, UniProt O43364 129-215), sequence (O43364 129-215): as the sequence (O43364 129-215 R185T) above, with T57R counted along it
# [29] = target: VAX1 (Homo sapiens, UniProt Q5SQQ9 86-172, K157R)
# VAX1 (Homo sapiens, UniProt Q5SQQ9 86-172, K157R), sequence (Q5SQQ9 86-172 K157R): as the sequence (Q5SQQ9 86-172) above, with K72R counted along it
# NKX2-5 (Homo sapiens, UniProt P52952 125-210, R139K), sequence (P52952 125-210 R139K): as the sequence (P52952 125-210) above, with R15K counted along it
sequence,measurement,setting,value
ACGCCGGC,binding signal,[1],"8.53 upbm affinity estimate (log intensity, higher = more binding, comparable within an allelic series)"
same,binding signal,[2],"9.13 upbm affinity estimate (log intensity, higher = more binding, comparable within an allelic series)"
same,binding signal,[3],"9.3 upbm affinity estimate (log intensity, higher = more binding, comparable within an allelic series)"
same,binding signal,[4],"9.23 upbm affinity estimate (log intensity, higher = more binding, comparable within an allelic series)"
same,binding signal,[5],"9.3 upbm affinity estimate (log intensity, higher = more binding, comparable within an allelic series)"
same,binding signal,[6],"9.27 upbm affinity estimate (log intensity, higher = more binding, comparable within an allelic series)"
same,binding signal,[7],"9.27 upbm affinity estimate (log intensity, higher = more binding, comparable within an allelic series)"
same,binding signal,[8],"8.56 upbm affinity estimate (log intensity, higher = more binding, comparable within an allelic series)"
CGCACTTA,binding signal,[1],"12.6 upbm affinity estimate (log intensity, higher = more binding, comparable within an allelic series)"
same,binding signal,[9],"11.8 upbm affinity estimate (log intensity, higher = more binding, comparable within an allelic series)"
same,binding signal,[10],"8.31 upbm affinity estimate (log intensity, higher = more binding, comparable within an allelic series)"
same,binding signal,[11],"13.5 upbm affinity estimate (log intensity, higher = more binding, comparable within an allelic series)"
same,binding signal,[12],"12.9 upbm affinity estimate (log intensity, higher = more binding, comparable within an allelic series)"
same,binding signal,[13],"10.9 upbm affinity estimate (log intensity, higher = more binding, comparable within an allelic series)"
same,binding signal,[14],"12.6 upbm affinity estimate (log intensity, higher = more binding, comparable within an allelic series)"
same,binding signal,[15],"8.83 upbm affinity estimate (log intensity, higher = more binding, comparable within an allelic series)"
same,binding signal,[8],"12.5 upbm affinity estimate (log intensity, higher = more binding, comparable within an allelic series)"
same,binding signal,[16],"12.7 upbm affinity estimate (log intensity, higher = more binding, comparable within an allelic series)"
CCCTGGCC,binding signal,[1],"8.8 upbm affinity estimate (log intensity, higher = more binding, comparable within an allelic series)"
same,binding signal,[17],"6.94 upbm affinity estimate (log intensity, higher = more binding, comparable within an allelic series)"
same,binding signal,[18],"9.39 upbm affinity estimate (log intensity, higher = more binding, comparable within an allelic series)"
same,binding signal,[19],"9.22 upbm affinity estimate (log intensity, higher = more binding, comparable within an allelic series)"
same,binding signal,[20],"10.1 upbm affinity estimate (log intensity, higher = more binding, comparable within an allelic series)"
same,binding signal,[21],"9.28 upbm affinity estimate (log intensity, higher = more binding, comparable within an allelic series)"
same,binding signal,[22],"9.37 upbm affinity estimate (log intensity, higher = more binding, comparable within an allelic series)"
same,binding signal,[23],"6.64 upbm affinity estimate (log intensity, higher = more binding, comparable within an allelic series)"
same,binding signal,[24],"9.38 upbm affinity estimate (log intensity, higher = more binding, comparable within an allelic series)"
same,binding signal,[25],"9.41 upbm affinity estimate (log intensity, higher = more binding, comparable within an allelic series)"
same,binding signal,[26],"6.9 upbm affinity estimate (log intensity, higher = more binding, comparable within an allelic series)"
same,binding signal,[27],"10.4 upbm affinity estimate (log intensity, higher = more binding, comparable within an allelic series)"
same,binding signal,[28],"6.83 upbm affinity estimate (log intensity, higher = more binding, comparable within an allelic series)"
same,binding signal,[29],"6.7 upbm affinity estimate (log intensity, higher = more binding, comparable within an allelic series)"
same,binding signal,[8],"8.75 upbm affinity estimate (log intensity, higher = more binding, comparable within an allelic series)"
